Assay results reported in PubChem BioAssay (NCATS).
Several values for one entry are separate records, joined by “and”; a condition that tells them apart may be missing. Equal values may be shown once. Records with an inconclusive call do not appear. Activity calls are given as the source filed them. The call rests on the fitted dose curve; in most records, active means well fitted inhibition curve with a large enough effect; inconclusive means small, poorly fitted or top-dose-only effect; inactive means flat fitted curve, though single readings scatter.

System: KB-3-1
Assay: Cytotoxic Profiling of Annotated Libraries Using Quantitative High-Throughput Screening (AID 1296008); further: nearly all actives have a fitted effect of over 60% in size
Details: Five cell lines viability, CellTiter-Glo ATP luminescence, 48-72 h; max response: stronger effect = lower value
Source text: Cell-based phenotypic screening is a commonly used approach to discover biological pathways, novel drug targets, chemical probes and high-quality hit-to-lead molecules. Many hits identified from high-throughput screening campaign are ruled out through a series of follow-up potency, selectivity/specificity, and cytotoxicity assays. Prioritization of molecules with little or no cytotoxicity for a more in-depth downstream evaluation influence the future direction of projects, so cytotoxicity profiling of the screening libraries at early stage is essential for increasing the likelihood of candidate success. […] For the annotated library, we also examined the primary targets and mechanistic pathways regularly associated with cell death. To our knowledge, this is the first study to use high-throughput screening to profile large libraries for cytotoxicity assessment in both normal and cancer cell lines. In summary, the results generated here constitutes a valuable resource for the scientific community and provides insight on identifying cytotoxic compounds with particular mechanisms of action, and prioritizing compounds with suitable cytotoxicity profile for further evaluation.
A pintool (Kalypsys) was used to transfer 23 nL of compound solution to the 1536-well assay plates. After 48 or 72 hr incubation at 37 degree Celsius, 5% CO2 and 95% humidity, 2.5 uL of CellTiter-Glo (Promega) was dispensed into each well using a dispenser (Aspect Automation, St. Paul, MN) with solenoid valves (Lee Valves, Westbrook CT). Plates were left at room temperature for 10 min before imaging the ATP-coupled luminescence using a ViewLux microplate imager (PerkinElmer, Waltham, MA).
On the % scale 0 is the no-effect control and ±100 the full control effect; potency means the concentration at half of the fitted maximal effect.

SMILES | max response | outcome | Potency
CN1[C@@H]2CC[C@H]1CC(OC(=O)C1C=Nc3ccccc31)C2 (stereo not given in full) | 7.85% (inactive) | – | –
CCC1(c2ccccc2)C(=O)NC(=O)N(C)C1=O (stereo not given) | -7.5% (inactive) | – | –
COc1ccc2c3c1O[C@H]1[C@@H](O)C=C[C@H]4[C@@H](C2)NCC[C@@]341 | 2.68% (inactive) and -3.7% (inactive) | – | –
C/C(=C\c1csc(C)n1)[C@@H]1C[C@@H]2O[C@]2(C)CCC[C@H](C)[C@H](O)[C@@H](C)C(=O)C(C)(C)[C@@H](O)CC(=O)O1 | -86.7% (inactive) | – | –
CC(C)C1(OO)C=C2C(=O)CC3C(C)(C(=O)O)CCCC3(C)C2CC1 (stereo not given) | 7.41% (inactive) | – | –
O=C1OC2(c3cc(Br)c(O)cc3Oc3c2cc(Br)c(O)[c]3[Hg])c2ccccc21 (stereo not given) | 6.88% (inactive) | – | –
O=c1[nH]cc(N(CCCl)CCCl)c(=O)[nH]1 | -15% (inactive) | – | –
CN(C)[C@H](Cc1ccccc1)c1ccccc1 | 1.61% (inactive) | – | –
CC(=O)OC1CN2CCC1CC2 (stereo not given) | 4.86% (inactive) | – | –
CCOc1ccc2c3c1O[C@H]1[C@@H](O)C=C[C@H]4[C@@H](C2)N(C)CC[C@@]341 | -8.27% (inactive) | – | –
CCC(N)Cc1c[nH]c2ccccc12 (stereo not given) | 3.31% (inactive) and -1.82% (inactive) | – | –
O=C(NCNC(=O)NC1C(=O)NC(=O)N1CO)NC1C(=O)NC(=O)N1CO (stereo not given) | 2.87% (inactive) | – | –
CC(C)(C)c1cc(C(C)(C)C)c2c(c1)C(O)(C(F)(F)F)C(=O)O2 (stereo not given) | – | inactive | –
C=C[C@H]1[C@H](O[C@@H]2O[C@H](CO)[C@@H](O)[C@H](O)[C@H]2O)OC=C2C(=O)OCC[C@H]21 | – | inactive | –
CC(C)(O)[C@H]1O[C@H]2CC[C@@]3(C)[C@@](O)(CC[C@H]4Cc5c([nH]c6ccccc56)[C@@]43C)C2=CC1=O | 9.13% (inactive) | – | –
CNC1(c2ccccc2Cl)CCCCC1=O (stereo not given) | 3.79% (inactive) and -7.59% (inactive) | – | –
C=CC(C)(O)CC/C=C(\C)C(=O)O[C@H]1[C@H](O)[C@@H](CO)O[C@@H](OC(=O)[C@]23CCC(C)(C)CC2C2=CCC4[C@@]5(C)CC[C@H](O[C@@H]6O[C@H](CO[C@@H]7OC[C@H](O)[C@H](O)[C@H]7O[C@@H]7OC[C@@H](O)[C@H](O)[C@H]7O)[C@@H](O)[C@H](O)[C@H]6O)C(C)(C)C5CC[C@@]4(C)[C@]2(C)CC3)[C@@H]1OC1OC(C)C(O[C@@H]2OC[C@@H](O)[C@H](O[C@@H]3OC[C@@H](O)[C@H](O)[C@H]3O)[C@H]2O)C(O)C1O (stereo not given in full) | -0.269% (inactive) | – | –
CCN1C[C@]2(COC)[C@H](O)C[C@H](OC)[C@@]34[C@@H]5C[C@@]6(O)[C@H](OC(=O)c7ccccc7)[C@@H]5[C@@](OC(C)=O)([C@@H]([C@H](OC)[C@H]23)[C@@H]14)[C@@H](O)[C@@H]6OC | 2.56% (inactive) | – | –
CC(CCc1ccc(O)cc1)O[C@@H]1O[C@H](CO[C@H]2OC[C@](O)(CO)[C@H]2O)[C@@H](O)[C@H](O)[C@H]1O (stereo not given in full) | 6.77% (inactive) | – | –
CCOC(=O)c1ccccc1C(=O)OCC | -4.85% (inactive) | – | –

SMILES | max response | outcome | Potency
O=C1C[C@@H]2OCC=C3CN4CC[C@]56c7ccccc7N1[C@H]5[C@H]2[C@H]3C[C@H]46 | -9.91% (inactive) | inactive | –
C[C@H]1CCC[C@H](O)CCCCCc2cc(O)cc(O)c2C(=O)O1 | 2.03% (inactive) | – | –
COC1CC(OC2CCC3(C)C(=CCC4C3CCC3(C)C(C(C)OC5OC(COC6OC(CO)C(O)C(O)C6O)C(O)C(O)C5O)CCC43O)C2)OC(C)C1OC1OC(C)C(O)C(OC)C1O (stereo not given) | 9.26% (inactive) | – | –
S=C(S)N1CCNCC1 | 7.2% (inactive) | – | –
CC(C)(C)c1cc(O)ccc1O | 3.78% (inactive) and 3.98% (inactive) | – | –
O=C(CS(=O)C(c1ccccc1)c1ccccc1)NO (stereo not given) | -1.93% (inactive) | – | –
[O]=[Cd] | -8.4% (inactive) | – | –
COC1CC(OC2CCC3(C=O)C(CCC4C3CCC3(C)C(C5=CC(=O)OC5)CCC43O)C2)OC(C)C1OC1OC(CO)C(O)C(O)C1O (stereo not given) | – | – | 343 nM (active)
C=CC(C)(C)c1[nH]c2cccc3c2c1C[C@@H]1[C@@H]3[C@@H](OC(C)=O)[C@H](C)CN1C | 4.47% (inactive) | – | –
CC(=O)OCC(=O)[C@H]1CC[C@H]2[C@@H]3CC[C@H]4C[C@H](O)CC[C@]4(C)[C@H]3C(=O)C[C@]12C | 2.82% (inactive) | – | –
COC1=CC=C2[C@H]3Cc4ccc(OC)c5c4[C@@]2(CCN3C)[C@H]1O5 | 16.1% (inactive) and -9.66% (inactive) | – | –
O=[N+]([O-])c1cc(I)c(O)c(I)c1 | -0.558% (inactive) | – | –
COC(=O)C1(C)CCC(=O)C2(C)c3c(O)cc(C(C)C)cc3C(O)C(OC(C)=O)C12 (stereo not given) | 0.842% (inactive) | – | –
O=S(=O)(O)c1cc(O)ccc1O | 6.29% (inactive) | – | –
Cc1ccccc1-n1c(C)nc2ccccc2c1=O | -2.74% (inactive) and -4.4% (inactive) | – | –
CCCCCCC(=O)O[C@H]1CC[C@H]2[C@@H]3CC[C@H]4CC(=O)C=C(C)[C@]4(C)[C@H]3CC[C@]12C | -2.21% (inactive) | – | –
[Cl-].[Cl-].[Hg+2] | -9.23% (inactive) | – | –
O=[N+]([O-])c1ccc(F)c([N+](=O)[O-])c1 | -19.8% (inactive) | – | –
[2H]C([2H])([2H])[C@H](N)Cc1ccccc1 | 2.04% (inactive) | – | –
